Source: PubChem BioAssay AID624134 (Broad Institute, 2012)
In all, about 1,600 compounds went through this assay and about 1,100 (69%) were called active. The set was probably picked from earlier hits. Not all results are given here. Potency and affinity values are given separately. Records with an inconclusive call do not appear.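 The calls were made as follows: active = signal drop with fitted half-maximal concentration no higher than twice the top valid tested concentration; inconclusive = flat curve with 30 to 70% signal loss, or poor fit; inactive = the rest, including signal rises and flat curves within 30%.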 Non-standard residues stand in square brackets, D forms with d. Residues, ends and D or L forms follow the SMILES beside them. *: point of attachment. Ac5c = NC1(C(=O)O)CCCC1; Cbz = O=C(OCc1ccccc1)*

Test: loss of viability in HepG2 cells – cell-based, CellTiter-Glo, cherry-picked, cytotoxicity control for Shn3 inhibitor project, dose response (AID 624134);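 also: 0% = median of neutral control wells and -100% = median of positive control wells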
Conditions: CellTiter-Glo ATP luminescence, 48 h; series mostly up to 35 µM; activity change, negative = cytotoxicity: at the top concentration

| SMILES | activity change, negative = cytotoxicity |
| --- | --- |
| COc1ccccc1-c1cc(C(F)(F)F)nc(S(=O)(=O)CCCC(=O)Nc2cccnc2Cl)n1 | 10.7% [at 16 µM] (inactive) |
| CC(C)c1nnc(NC(=O)CCS(=O)(=O)c2nc(-c3cccs3)cc(C(F)(F)F)n2)s1 | -52.3% (inactive) |
| COC(=O)c1ccc(N2CCN(S(=O)(=O)c3ccc(C)cc3)CC2)c([N+](=O)[O-])c1 | -5.05% (inactive) |
| O=C1CC2(CCN(C(=O)c3ccccc3F)CC2)Oc2ccccc21 | -2.72% (inactive) |
| O=C(CSc1c2c(nc3ccc(Cl)cc13)CCCC2)NCc1ccco1 | -13.9% (inactive) |
| CSCCC(NC(=O)c1ccccc1)C(=O)OCC(=O)N(C)CCC#N (stereo not drawn) | -5.72% (inactive) |
| CC[C@@H](C(=O)[C@@H](C)[C@@H](O)[C@H](C)CCc1ccc(C)c(O)c1C(=O)O)[C@H]1O[C@](CC)([C@H]2CC[C@](O)(CC)[C@H](C)O2)C[C@@H]1C | 25.4% (inactive) |
| Cc1cc(C)n2nc(SCc3cccc(S(=O)(=O)N(C)C)c3)nc2n1 | -6.75% (inactive) |
| CC(C)NCC(O)COc1cccc2ccccc12 (stereo not drawn) | -1.75% (inactive) |
| CCn1c(C)nc2cc(-c3nnc(-c4c(-c5ccccc5)noc4C)o3)ccc21 | -9.46% (inactive) |
| COc1ccc(N(C)C(=O)c2ccc3snnc3c2)cc1 | -7.24% (inactive) |
| COc1ccc(-c2ccc(Nc3ccc(S(=O)(=O)N4CCCC4)cc3)nn2)cc1OC | -6.38% (inactive) |
| Cc1ccc(C(=O)/C=C/c2ccc(-c3ccc(C)cc3)o2)cc1 | -19.4% (inactive) |
| COC(=O)Oc1ccc(/C=C/C(=O)OC(C)C)cc1OC(=O)OC | -16.1% (inactive) |
| CCc1c(C)nc2cc(-c3ccc(OC)c(OC)c3)nn2c1NCC1CC1 | -10.7% (inactive) |
| C=CS(=O)(=O)c1sc(Cl)c(N2CCOCC2)c1[N+](=O)[O-] | -16.6% (inactive) |
| COc1ccc(-c2nsc3c(N4CCCCC4C)ncnc23)cc1 (stereo not drawn) | -2.42% (inactive) |
| CC(Cc1cccs1)NC(=O)Nc1ccc(F)cc1 (stereo not drawn) | -3.13% (inactive) |
| COc1ccc(CNC(=O)C(c2ccc(C)cc2)N(Cc2cccs2)C(=O)c2ccc3c(c2)OCCO3)cc1 (stereo not drawn) | -11.3% (inactive) |
| COc1ccc(C(O)c2nc(-c3cccc(F)c3)cs2)cc1 (stereo not drawn) | -10.4% (inactive) |
| O=C(C1=C[C@@H](C2CC2)C[C@@H](OCCCCO)O1)N1CCN(Cc2ccccc2)CC1 | -3.33% (inactive) |
| NC(=O)c1cc(N2C(=O)C=CC2=O)ccc1Cl | -12.6% (inactive) |
| CC(C)C(NC(=O)c1ccc(Cl)cc1Cl)C(=O)N1CCN(S(=O)(=O)c2ccccc2)CC1 (stereo not drawn) | -15.1% (inactive) |
| O=C(Cc1ccccc1)NCCS(=O)c1ccc(Cl)cc1 (stereo not drawn) | 0.411% (inactive) |

| SMILES | activity change, negative = cytotoxicity |
| --- | --- |
| Nc1nnc(SCC(=O)Nc2ccc(N3CCOCC3)cc2)s1 | 14.7% (inactive) |
| CCCc1ccc(C(=O)NNc2cc(Cl)ccc2Cl)cc1 | -8.35% (inactive) |
| O=C(c1ccc(S(=O)(=O)c2ccc(F)cc2)c([N+](=O)[O-])c1)N1CCCCCC1 | -6.03% (inactive) |
| OCCNc1nc(Nc2ccc(Cl)cc2)nc(N2CCCC2)n1 | -5.38% (inactive) |
| CCCn1c(C)cc(C(=O)CN2C(=O)c3ccccc3S2(=O)=O)c1C | 0.847% (inactive) |
| O=C1S/C(=C\c2ccc(N3CCOCC3)o2)C(=O)N1Cc1c(F)cccc1Cl | -15.7% (inactive) |
| COc1c(C)cc(C(=O)C2CCCN(C(=O)c3cccc(-n4cccn4)c3)C2)cc1C (stereo not drawn) | -3.56% (inactive) |
| Cc1nc2scc(C)n2c(=O)c1S(=O)(=O)Nc1ccc(N2CCOCC2)c(Cl)c1 | -6.26% (inactive) |
| O=C(CSc1nc2ncc(Cl)cc2[nH]1)N1CCOCC1 | -4.52% (inactive) |
| CC(C)(C)C(=O)Nc1ccc(NC(=O)c2ccco2)nc1 | -10.1% (inactive) |
| COc1ccc(S(=O)(=O)NCCC(=O)OCC(=O)NC2CC2)cc1 | -16.9% (inactive) |
| O=C(CSc1nnc(Nc2ccccc2)s1)NC1CCS(=O)(=O)C1 (stereo not drawn) | -8.91% (inactive) |
| Cc1ccc(S(=O)(=O)N2CCCCC2)cc1NS(=O)(=O)c1ccccc1F | -9.02% (inactive) |
| COc1cccc(C2CC(c3ccc(C)cc3)=NN2C(=O)c2ccccc2F)c1OC (stereo not drawn) | -7.78% (inactive) |
| Cc1cc(C(=O)Cn2cnc3cc(F)ccc3c2=O)c(C)n1C1CC1 | -1.41% (inactive) |
| CCCc1nc([N+](=O)[O-])c(S(=O)(=O)c2ccccc2)n1CC(C)C | -25.5% (inactive) |
| Cc1ccc(C(=O)Nc2ccc3c(c2)C(=O)N(CC2CCCO2)C3=O)cc1 (stereo not drawn) | -10.1% (inactive) |
| COc1ccc([C@@]23Oc4cc(OC)cc(OC)c4[C@]2(O)[C@H](O)[C@H](C(=O)N(C)C)[C@H]3c2ccccc2)cc1 | -8.25% (inactive) |
| CCN(CC)C(=O)C1CCCN(c2ccc([N+](=O)[O-])cc2[N+](=O)[O-])C1 (stereo not drawn) | -12.1% (inactive) |
| CCCCN1CC(COCc2ccccc2)Oc2cccc(Oc3ccc(C(C)C)cc3)c2S1(=O)=O (stereo not drawn) | -4.99% (inactive) |
| COc1cccc(-c2nc(NC3CCCC3)c3ccccc3n2)c1O | -14.4% (inactive) |
| O=C(N[C@@H]1C/C=C\C[C@@H](CC(=O)N(CCO)Cc2ccccc2)C(=O)NC[C@H](c2ccccc2)OC1=O)OCC1c2ccccc2-c2ccccc21 | 2.33% (inactive) |
| Cc1ccc(-c2nc3cccnc3o2)cc1NC(=O)COc1ccc(C(C)(C)C)cc1 | -27.5% (inactive) |
| CC(C)CCC(C(=O)O)C(C)CC(=O)NNC(=O)c1ccco1 (stereo not drawn) | -2.17% (inactive) |

| SMILES | activity change, negative = cytotoxicity |
| --- | --- |
| CC(C)(C)N(Cc1ccccc1)C(=O)COC(=O)CCc1c[nH]c2ccccc12 | -8.24% (inactive) |
| CCCCCCN1C[C@H](n2cc(-c3ccc(F)cc3)nn2)[C@@H](O)C[C@@H]1c1ccc(Cl)cc1 | -62.3% (inactive) |
| CC(=O)N1c2ccc(S(=O)(=O)N3CCC(C(=O)N4CCN(c5cc(Cl)ccc5C)CC4)CC3)cc2CC1C (stereo not drawn) | 1.7% (inactive) |
| CCN(c1ccccc1)S(=O)(=O)c1ccc(Cl)c(NC(=O)CN(C)Cc2cccc(F)c2)c1 | -10.9% (inactive) |
| Cc1cccc(C)c1NC(=O)CN(C)C(=O)c1cc(S(=O)(=O)N(C)C)ccc1N1CCCC1 | 5.64% (inactive) |
| Oc1c(C(c2cccs2)N2CCC3(CC2)OCCO3)sc2ncnn12 (stereo not drawn) | -1.02% (inactive) |
| CCOC(=O)/C(=C\c1ccc([N+](=O)[O-])cc1)C(=O)c1cc(C(C)=O)c(Nc2ccccc2)s1 | -7.79% (inactive) |
| CCOC(=O)c1[nH]c(C)c(/C(O)=C2\C(=O)C(=O)N(CCCN3CCOCC3)C2c2cccs2)c1C (stereo not drawn) | 0.789% (inactive) |
| CN1C(=O)c2cccc(NCCCCCCN3C(=O)c4ccccc4C3=O)c2C1=O | -5.25% (inactive) |
| Cc1ccc(C)c(N2CCN(S(=O)(=O)c3ccc4[nH]c(=O)ccc4c3)CC2)c1 | 3.47% (inactive) |
| Nc1cc(=O)[nH]c(SCC(=O)Nc2cccc([N+](=O)[O-])c2)n1 | -5.8% (inactive) |
| CC1Cc2ccccc2N1Cc1cccc(S(=O)(=O)N(C)C)c1 (stereo not drawn) | -3.11% (inactive) |
| Cc1cccc(-c2noc(CN(C(=O)C(c3ccccc3)c3ccccc3)C(C)C)n2)c1 | -14.7% (inactive) |
| CCCCNc1cccc2c1S(=O)(=O)N(CCCC)CC(COCc1ccccc1)O2 (stereo not drawn) | -6.62% (inactive) |
| C=CCn1c(C)cc(C(=O)CN2C(=O)c3ccccc3S2(=O)=O)c1C | -11.7% (inactive) |
| CC(NNC(=S)N1CCN(c2ccccn2)CC1)c1nccc2ccccc12 (stereo not drawn) | -14.5% (inactive) |
| CCOC(=O)C1=C(C)N(CCCC(=O)O)C(=O)NC1c1ccc2ccccc2c1 (stereo not drawn) | -2.41% (inactive) |
| CC(=O)N1c2ccc(S(=O)(=O)N3CCC(C(=O)N4CCN(c5ccccc5F)CC4)CC3)cc2CC1C (stereo not drawn) | 4.49% (inactive) |
| CC1Cc2cc(S(=O)(=O)N3CCC(C(=O)N4CCN(c5ccccc5F)CC4)CC3)ccc2N1C(=O)C1CC1 (stereo not drawn) | -1.82% (inactive) |
| CC(=O)Oc1ccc(OC(C)=O)c(SCCCCCCl)c1 | -11.1% (inactive) |
| CN1/C(=C\C(=O)CN2C(=O)NC3(CCCCCC3)C2=O)C(C)(C)c2ccccc21 | -23% (inactive) |
| Cc1ccc(N2C(=O)c3cccc4c([N+](=O)[O-])ccc(c34)C2=O)c2cccnc12 | -22% (inactive) |
| O=C(N[C@@H]1C/C=C\C[C@H](CC(=O)N(CCO)Cc2ccccc2)C(=O)NC[C@@H](c2ccccc2)OC1=O)OCC1c2ccccc2-c2ccccc21 | -27% (inactive) |
| CN(CC(=O)Nc1cc(S(=O)(=O)N2CCCC2)ccc1Cl)Cc1ccc2c(c1)OCO2 | -8.05% (inactive) |

| SMILES | activity change, negative = cytotoxicity |
| --- | --- |
| Cc1ccc(NC(=O)NCCCN2CCOCC2)cc1 | 4.85% (inactive) |
| CC12CC(O)C3c4ccc(O)cc4CCC3C1CCC2=O (stereo not drawn) | -11.4% (inactive) |
| CCCCCOC(=O)c1[nH]c2c(c1C)C(=O)CC(c1ccco1)C2 (stereo not drawn) | -17.9% (inactive) |
| CCOC(=O)CNC(=O)C1(NC(=O)CNC(=O)OCc2ccccc2)CCCC1 (Cbz-Gly-[Ac5c]-Gly-OEt) | 1.52% (inactive) |
| CCC(C)[C@H]1CNC(=S)N1CCc1cc(C(F)(F)F)cc(C(F)(F)F)c1 (stereo partly drawn) | -12.5% (inactive) |
| CC(C)N=C(N)N=C(N)Nc1ccc(Cl)cc1 | -14.4% (inactive) |
| Cc1cc(C)cc(C(=O)NCC(=O)OCC(=O)NCC(F)(F)F)c1 | -10.9% (inactive) |
| CSC1SCC2C(=O)N(C)C(C(C)C)C(=O)OCC(NC(=O)c3cnc4ccccc4n3)C(=O)NC(C)C(=O)N(C)C1C(=O)N(C)C(C(C)C)C(=O)OCC(NC(=O)c1cnc3ccccc3n1)C(=O)NC(C)C(=O)N2C (stereo not drawn) | -23.9% (inactive) |
| O=C1ON=C(c2ccccc2)/C1=C/c1ccc(-c2ccccc2[N+](=O)[O-])o1 | -7.62% (inactive) |
| Cc1cc(C(=O)COC(=O)c2ccccc2O)c(C)n1Cc1cccs1 | 0.392% (inactive) |
| COc1ccc2c(CC(=O)OCC(=O)N(C)c3c(N)n(Cc4ccccc4)c(=O)[nH]c3=O)coc2c1 | 0.984% (inactive) |
| CC(Oc1ccc(F)cc1)C(=O)N(CCC1=CCCCC1)c1c(N)n(Cc2ccccc2)c(=O)[nH]c1=O (stereo not drawn) | -32.6% (inactive) |
| Cn1cccc1Cc1nnc(SCC(=O)NCCc2ccccc2)n1-c1ccc(F)cc1 | -2.41% (inactive) |
| CCCOc1ccccc1C1CC(=O)Nc2cc3c(cc21)OCCO3 (stereo not drawn) | -16.2% (inactive) |
| COc1cc(C#Cc2c(-c3cncn3C)n(C)c3ccc(-c4ccc(OC)nc4)cc23)cc(OC)c1 | -10% (inactive) |
| O=C(c1n[nH]c(=O)c2ccccc12)N1CCN(C2c3ccccc3-c3ccccc32)CC1 | -7.71% (inactive) |
| Cn1cc(CN(CCO)Cc2cccs2)c(-c2cccc(Cl)c2)n1 | -1.41% (inactive) |
| Cc1noc(C)c1COC(=O)[C@@H](NC(=O)c1ccccc1)C(C)C | 2.94% (inactive) |
| COc1ccc(CN(C(=O)CSc2nnc(-c3ccc(F)cc3)o2)c2ccc(F)cc2)cc1 | -3.67% (inactive) |
| Fc1ccccc1N1CCN(Cc2nc(-c3ccccc3)no2)CC1 | -9.95% (inactive) |
| O=C(Nc1cc2c3c(c1)C1CCCC1CN3CC1CCCC21)c1ccc([N+](=O)[O-])cc1 (stereo not drawn) | -8.21% (inactive) |
